“And” between values parts separate entries of the source, which are not always exact repeats. Identical values can stand only once. Compounds without any hit were thinned out: in the full panel of roughly 83,000, 20% have a hit.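 Method: cells in 96-well plates; compound added at one concentration; 48 h incubation; percent growth measured; values under 10 scored active.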 The source made the active and inactive calls.
How the values were obtained:
Test in all cases: NCI-60 one-dose screen, 48 h (100 = growth as untreated, 0 = no growth, -100 = all killed)
MCF7 breast = conditions: 10 µM unless noted
MOLT-4 leukemia = conditions: 10 µM
SR leukemia = conditions: 10 µM
RPMI-8226 leukemia = conditions: 10 µM
OVCAR-4 ovarian = conditions: 10 µM
SK-OV-3 ovarian = conditions: 10 µM
OVCAR-3 ovarian = conditions: 10 µM
HS 578T breast = conditions: 10 µM
NCI/ADR-RES ovarian = conditions: 10 µM
T-47D breast = conditions: 10 µM
BT-549 breast = conditions: 10 µM
MDA-MB-435 melanoma = conditions: 10 µM
SW-620 colon = conditions: 10 µM
HCT-116 colon = conditions: 10 µM
HCC-2998 colon = conditions: 10 µM
KM12 colon = conditions: 10 µM
OVCAR-5 ovarian = conditions: 10 µM
OVCAR-8 ovarian = conditions: 10 µM
IGROV1 ovarian = conditions: 10 µM

SMILES | growth (MCF7 breast) | growth (MOLT-4 leukemia) | growth (SR leukemia) | growth (RPMI-8226 leukemia) | growth (OVCAR-4 ovarian) | growth (SK-OV-3 ovarian) | growth (OVCAR-3 ovarian) | growth (HS 578T breast) | growth (NCI/ADR-RES ovarian) | growth (T-47D breast) | growth (BT-549 breast) | growth (MDA-MB-435 melanoma) | growth (SW-620 colon) | growth (HCT-116 colon) | growth (HCC-2998 colon) | growth (KM12 colon) | growth (OVCAR-5 ovarian) | growth (OVCAR-8 ovarian) | growth (IGROV1 ovarian)
COc1cc2c3cc1Oc1c(OC)c(OC)cc4c1C(Cc1ccc(cc1)Oc1cc(ccc1O)CC3N(C)CC2)N(C)CC4 (configuration not stated) | 33.8% [100 µM] (inactive) and -96.4% [100 µM] (active) | – | – | – | – | – | – | – | – | – | – | – | – | – | – | – | – | – | –
CC(=O)Nc1c2sscc-2n(C)c1=O | -60.9% (active) | -58% (active) | -27.4% (active) | -51.8% (active) | -96.4% (active) | -100% (active) | -100% (active) | -57% (active) | -94.8% (active) | -87.4% (active) | -96.4% (active) | -93.7% (active) | -99% (active) | -100% (active) | -100% (active) | -100% (active) | – | – | –
CC(C)C1(NC(=O)C2CC3c4cccc5[nH]cc(c45)CC3N(C)C2)OC2(O)C3CCCN3C(=O)C(Cc3ccccc3)N2C1=O (configuration not stated) | 95.8% (inactive) | 65.8% (inactive) | 87.8% (inactive) | 108% (inactive) | 70.9% (inactive) | 116% (inactive) | 116% (inactive) | 99.5% (inactive) | 102% (inactive) | 103% (inactive) | 91.4% (inactive) | 102% (inactive) | 103% (inactive) | 95.8% (inactive) | 105% (inactive) | 106% (inactive) | 72.2% (inactive) | – | –
CC12OOC(c3ccccc31)c1c2ccc2ccccc12 (configuration not stated) | 48.5% (inactive) | -58.3% (active) | -18.8% (active) | -33.8% (active) | – | 95.8% (inactive) | -92.4% (active) | 91.6% (inactive) | 50.3% (inactive) | -28.8% (active) | -82.2% (active) | 46.2% (inactive) | -52.1% (active) | -94.5% (active) | -91.7% (active) | -53.1% (active) | 66.1% (inactive) | – | –
C=C1C(=O)O[C@@H]2C[C@@H](C)[C@@H]3C=CC(=O)[C@@]3(C)[C@@H](O)[C@H]12 | -4.11% (active) | -48.5% (active) | -11.7% (active) | -52.3% (active) | – | 11.5% (inactive) | -100% (active) | 18.2% (inactive) | 12.9% (inactive) | -58.1% (active) | -85.1% (active) | -88.2% (active) | -30.5% (active) | -93.5% (active) | -97.7% (active) | -84.3% (active) | – | – | –
NNc1ccccc1 | 86.8% (inactive) | 73.1% (inactive) | 53% (inactive) | – | 102% (inactive) | 99.6% (inactive) | 97.7% (inactive) | 109% (inactive) | 83.1% (inactive) | 53.9% (inactive) | – | 88.6% (inactive) | 64.5% (inactive) | 78.4% (inactive) | 104% (inactive) | 64.7% (inactive) | 90.2% (inactive) | 100% (inactive) | 88.4% (inactive)

Reference: PubChem BioAssay (NCI)
